Test results: the supplement of paper PMC12067926
A number with no mark means an inactive call.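 The calls were made as follows: active = growth AUC significantly below the DMSO wells by Dunnett test; inactive = the rest.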

Legend:
Assay in all cases: relative growth (AUC of 72 h growth curve relative to DMSO control, dAUC) (ratio); higher = more growth (less inhibition), active = hit call of the paper
Settings in all cases: 20 µM
[1] = tested on: Aeromonas 1 (Aeromonas sp. AE235)
How it was run: (§1)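 Whole sediment communities and bacterial isolates from Icelandic stream sediments and Silwood Park soil were brought to carrying capacity in Luria–Bertani medium. They were then diluted 1:100 into 96-well plates with each chemical at 20 µM in 1% DMSO, and A600 was recorded every hour for 72 h. The area under each growth curve, integrated by spline, was averaged across three biological replicates. This figure, divided by the mean of the DMSO controls, gives relative growth (dAUC).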

[2] = tested on: Aeromonas 2 (Aeromonas sobria)
How it was run: as §1

[3] = tested on: Aeromonas 3 (Aeromonas popoffii)
How it was run: as §1

[4] = tested on: Argrobacterium 1 (Agrobacterium sp.)
How it was run: as §1

[5] = tested on: Arthrobacter 1 (Arthrobacter humicola)
How it was run: as §1

[6] = tested on: Arthrobacter 2 (Arthrobacter humicola)
How it was run: as §1

[7] = tested on: Arthrobacter 3 (Arthrobacter sp.)
How it was run: as §1

Community 4 = tested on: Community 4
How it was run: as §1

Community 6 = tested on: Community 6
How it was run: as §1

Community 7 = tested on: Community 7
How it was run: as §1

Community 8 = tested on: Community 8
How it was run: as §1

Community 9 = tested on: Community 9
How it was run: as §1

[8] = tested on: Flavobacterium 1 (Flavobacterium glaciei)
How it was run: as §1

[9] = tested on: Flavobacterium 2 (Flavobacterium succinicans)
How it was run: as §1

[10] = tested on: Hymenobacter 1 (Hymenobacter glaciei)
How it was run: as §1

[11] = tested on: Microbacterium 1 (Microbacterium arborescens)
How it was run: as §1

[12] = tested on: Neobacillus 1 (Neobacillus soli)
How it was run: as §1

[13] = tested on: Oryzobacter 1 (Oryzobacter terrae)
How it was run: as §1

[14] = tested on: Paenibacillus 1 (Paenibacillus castaneae)
How it was run: as §1

## CCCC(Cn1cncn1)c1ccc(Cl)cc1Cl (stereo unspecified)
[1]
  relative growth: 0.932
[2]
  relative growth: 0.996
[3]
  relative growth: 1.01
[4]
  relative growth: 1.15
[5]
  relative growth: 1
[6]
  relative growth: 1.02
[7]
  relative growth: 0.987
Community 4
  relative growth: 1.11
Community 6
  relative growth: 1.06
Community 7
  relative growth: 0.902
Community 8
  relative growth: 1.09
Community 9
  relative growth: 1.12
[8]
  relative growth: 1.07
[9]
  relative growth: 0.966
[10]
  relative growth: 0.877
[11]
  relative growth: 0.99
[12]
  relative growth: 1.09
[13]
  relative growth: 1.05
[14]
  relative growth: 1.06

## CO/C=C(/C(=O)OC)c1ccccc1COc1cccc(C(F)(F)F)n1
[1]
  relative growth: 0.992
[2]
  relative growth: 0.905
[3]
  relative growth: 0.97
[4]
  relative growth: 1.06
[5]
  relative growth: 0.923
[6]
  relative growth: 0.886
[7]
  relative growth: 1.02
Community 4
  relative growth: 0.935
Community 6
  relative growth: 0.929
Community 7
  relative growth: 1.04
Community 8
  relative growth: 1
Community 9
  relative growth: 0.987
[8]
  relative growth: 0.911
[9]
  relative growth: 0.962
[10]
  relative growth: 1.06
[11]
  relative growth: 0.997
[12]
  relative growth: 1.01
[13]
  relative growth: 0.944
[14]
  relative growth: 1.01

## CC1COC(Cn2cncn2)(c2ccc(Oc3ccc(Cl)cc3)cc2Cl)O1 (stereo unspecified)
[1]
  relative growth: 1.08
[2]
  relative growth: 1.03
[3]
  relative growth: 1.02
[4]
  relative growth: 1.04
[5]
  relative growth: 0.741
[6]
  relative growth: 0.223 (active)
[7]
  relative growth: 0.348 (active)
Community 4
  relative growth: 1.2
Community 6
  relative growth: 1.06
Community 7
  relative growth: 1.02
Community 8
  relative growth: 1.01
Community 9
  relative growth: 1.21
[8]
  relative growth: 0.367 (active)
[9]
  relative growth: 0.988
[10]
  relative growth: 0.956
[11]
  relative growth: 0.936
[12]
  relative growth: 1.08
[13]
  relative growth: 1.16
[14]
  relative growth: 0.872

## CN1COCN(Cc2cnc(Cl)s2)/C1=N\[N+](=O)[O-]
[1]
  relative growth: 0.991
[2]
  relative growth: 0.983
[3]
  relative growth: 0.984
[4]
  relative growth: 1.04
[5]
  relative growth: 1.04
[6]
  relative growth: 1.02
[7]
  relative growth: 1.13
Community 4
  relative growth: 1.04
Community 6
  relative growth: 0.963
Community 7
  relative growth: 0.896
Community 8
  relative growth: 1.02
Community 9
  relative growth: 1.06
[8]
  relative growth: 1.02
[9]
  relative growth: 0.975
[10]
  relative growth: 0.998
[11]
  relative growth: 0.974
[12]
  relative growth: 1.01
[13]
  relative growth: 0.955
[14]
  relative growth: 0.945

## N#CCNC(=O)c1cnccc1C(F)(F)F
[1]
  relative growth: 1.01
[2]
  relative growth: 0.97
[3]
  relative growth: 1.03
[4]
  relative growth: 0.992
[5]
  relative growth: 0.965
[6]
  relative growth: 0.882
[7]
  relative growth: 0.96
Community 4
  relative growth: 0.954
Community 6
  relative growth: 0.919
Community 7
  relative growth: 1.01
Community 8
  relative growth: 0.986
Community 9
  relative growth: 0.902
[8]
  relative growth: 0.973
[9]
  relative growth: 0.944
[10]
  relative growth: 0.973
[11]
  relative growth: 1.01
[12]
  relative growth: 0.935
[13]
  relative growth: 1.09
[14]
  relative growth: 0.935

## CC1(C)C(C=C(Cl)Cl)C1C(=O)OC(C#N)c1cccc(Oc2ccccc2)c1 (stereo unspecified)
[1]
  relative growth: 0.976
[2]
  relative growth: 1.04
[3]
  relative growth: 1.08
[4]
  relative growth: 1.07
[5]
  relative growth: 1.28
[6]
  relative growth: 0.971
[7]
  relative growth: 1.03
Community 4
  relative growth: 1.1
Community 6
  relative growth: 1.12
Community 7
  relative growth: 0.963
Community 8
  relative growth: 1.08
Community 9
  relative growth: 1.12
[8]
  relative growth: 0.979
[9]
  relative growth: 1.05
[10]
  relative growth: 1.08
[11]
  relative growth: 1.03
[12]
  relative growth: 1.02
[13]
  relative growth: 1.07
[14]
  relative growth: 1

## Fc1ccc([C@]2(Cn3cncn3)O[C@H]2c2ccccc2Cl)cc1 (racemic)
[1]
  relative growth: 0.946
[2]
  relative growth: 0.979
[3]
  relative growth: 0.974
[4]
  relative growth: 0.985
[5]
  relative growth: 0.883
[6]
  relative growth: 0.947
[7]
  relative growth: 0.856
Community 4
  relative growth: 0.965
Community 6
  relative growth: 1.05
Community 7
  relative growth: 1.15
Community 8
  relative growth: 1.04
Community 9
  relative growth: 0.984
[8]
  relative growth: 0.944
[9]
  relative growth: 0.938
[10]
  relative growth: 0.943
[11]
  relative growth: 1.01
[12]
  relative growth: 0.963
[13]
  relative growth: 1.13
[14]
  relative growth: 0.92

## O=C(NC(=O)c1c(F)cccc1F)Nc1ccc(OC(F)(F)C(F)OC(F)(F)F)c(Cl)c1 (stereo unspecified)
[1]
  relative growth: 0.958
[2]
  relative growth: 0.975
[3]
  relative growth: 0.988
[4]
  relative growth: 0.995
[5]
  relative growth: 0.843
[6]
  relative growth: 0.911
[7]
  relative growth: 0.942
Community 4
  relative growth: 0.934
Community 6
  relative growth: 0.934
Community 7
  relative growth: 1.11
Community 8
  relative growth: 0.997
Community 9
  relative growth: 0.925
[8]
  relative growth: 0.951
[9]
  relative growth: 0.969
[10]
  relative growth: 0.944
[11]
  relative growth: 1.05
[12]
  relative growth: 0.888
[13]
  relative growth: 0.958
[14]
  relative growth: 0.957

## CC[C@H]1CCC[C@H](O[C@H]2CC[C@H](N(C)C)[C@@H](C)O2)[C@@H](C)C(=O)C2=C[C@@H]3[C@@H](C=C(C)[C@@H]4C[C@@H](O[C@@H]5O[C@@H](C)[C@H](OC)[C@@H](OC)[C@H]5OC)C[C@@H]34)[C@@H]2CC(=O)O1.CC[C@H]1CCC[C@H](O[C@H]2CC[C@H](N(C)C)[C@@H](C)O2)[C@@H](C)C(=O)C2=C[C@H]3[C@@H]4C[C@H](O[C@@H]5O[C@@H](C)[C@H](OC)[C@@H](OC)[C@H]5OC)C[C@H]4C=C[C@H]3C2CC(=O)O1
[1]
  relative growth: 0.972
[2]
  relative growth: 0.977
[3]
  relative growth: 0.979
[4]
  relative growth: 1.08
[5]
  relative growth: 0.832
[6]
  relative growth: 0.89
[7]
  relative growth: 0.999
Community 4
  relative growth: 0.855
Community 6
  relative growth: 0.699
Community 7
  relative growth: 1.36
Community 8
  relative growth: 0.95
Community 9
  relative growth: 0.711
[8]
  relative growth: 0.859
[9]
  relative growth: 0.951
[10]
  relative growth: 1.06
[11]
  relative growth: 0.985
[12]
  relative growth: 0.965
[13]
  relative growth: 1.14
[14]
  relative growth: 0.832

## O=C(NC(=O)c1c(F)cccc1F)Nc1ccc(Cl)cc1
[1]
  relative growth: 1.01
[2]
  relative growth: 1.01
[3]
  relative growth: 0.986
[4]
  relative growth: 1.04
[5]
  relative growth: 0.955
[6]
  relative growth: 0.985
[7]
  relative growth: 1.09
Community 4
  relative growth: 0.924
Community 6
  relative growth: 0.996
Community 7
  relative growth: 0.985
Community 8
  relative growth: 1.06
Community 9
  relative growth: 1.05
[8]
  relative growth: 0.844
[9]
  relative growth: 0.949
[10]
  relative growth: 0.917
[11]
  relative growth: 1.03
[12]
  relative growth: 0.942
[13]
  relative growth: 1.04
[14]
  relative growth: 0.957

## CO/C=C(/C(=O)OC)c1ccccc1Oc1cc(Oc2ccccc2C#N)ncn1
[1]
  relative growth: 0.938
[2]
  relative growth: 0.929
[3]
  relative growth: 0.947
[4]
  relative growth: 1.02
[5]
  relative growth: 0.985
[6]
  relative growth: 1
[7]
  relative growth: 1.08
Community 4
  relative growth: 1.1
Community 6
  relative growth: 0.903
Community 7
  relative growth: 0.834
Community 8
  relative growth: 1.03
Community 9
  relative growth: 1.04
[8]
  relative growth: 1.09
[9]
  relative growth: 0.99
[10]
  relative growth: 1.03
[11]
  relative growth: 0.975
[12]
  relative growth: 1.01
[13]
  relative growth: 1.13
[14]
  relative growth: 1.01

## O=C(O)COc1ccc(Cl)cc1Cl
[1]
  relative growth: 0.976
[2]
  relative growth: 0.999
[3]
  relative growth: 0.998
[4]
  relative growth: 0.944
[5]
  relative growth: 0.921
[6]
  relative growth: 0.958
[7]
  relative growth: 0.969
Community 4
  relative growth: 1.04
Community 6
  relative growth: 1.02
Community 7
  relative growth: 1.08
Community 8
  relative growth: 0.972
Community 9
  relative growth: 1.03
[8]
  relative growth: 0.966
[9]
  relative growth: 1.02
[10]
  relative growth: 1.07
[11]
  relative growth: 1.02
[12]
  relative growth: 1
[13]
  relative growth: 0.964
[14]
  relative growth: 1.01

## CN/C(=N\[N+](=O)[O-])NCc1cnc(Cl)s1
[1]
  relative growth: 1
[2]
  relative growth: 0.976
[3]
  relative growth: 0.985
[4]
  relative growth: 0.98
[5]
  relative growth: 0.983
[6]
  relative growth: 0.841
[7]
  relative growth: 0.873
Community 4
  relative growth: 0.981
Community 6
  relative growth: 0.914
Community 7
  relative growth: 1.06
Community 8
  relative growth: 1
Community 9
  relative growth: 0.871
[8]
  relative growth: 0.869
[9]
  relative growth: 0.939
[10]
  relative growth: 0.958
[11]
  relative growth: 0.983
[12]
  relative growth: 0.85
[13]
  relative growth: 1.05
[14]
  relative growth: 0.961

## OC(Cn1cncn1)(c1ccc(F)cc1)c1ccccc1F (stereo unspecified)
[1]
  relative growth: 0.996
[2]
  relative growth: 1.04
[3]
  relative growth: 1.01
[4]
  relative growth: 1.02
[5]
  relative growth: 0.835
[6]
  relative growth: 1.11
[7]
  relative growth: 1.04
Community 4
  relative growth: 1.08
Community 6
  relative growth: 1.07
Community 7
  relative growth: 0.819
Community 8
  relative growth: 1.04
Community 9
  relative growth: 1.08
[8]
  relative growth: 1.12
[9]
  relative growth: 1.07
[10]
  relative growth: 1.13
[11]
  relative growth: 0.996
[12]
  relative growth: 1.08
[13]
  relative growth: 1.05
[14]
  relative growth: 1.05
